This excerpt belongs to a sample that is enriched for hits.
Tb PYK inh – blocks Trypanosoma brucei pyruvate kinase. 0.12% of 410,000 active. AID 624173. Potency, µM (doses to about 76.8 µM), for inactives: top-dose activity, negative = inhibition, most hits filed as inhibitors. Q57TT1. TbPYK enzyme, Kinase-Glo Plus ATP luminescence, 45 min; note: potency is the fitted concentration of half-maximal effect; % is set by controls: 0 for no effect and ±100 for the full control effect; nearly all actives have a fitted effect of over 50% in size
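Readout: single end-point luminescence (Kinase-Glo Plus, 10 min). Reaction conditions were TbPYK/substrate plus 130 uM ADP, 45 min at RT, pH 7.2 TEA buffer. No-enzyme wells served as controls, and data were normalized before concentration-response fitting.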
Sm TGR inh – S. mansoni TGR enzyme inhibition; Potency, µM (series often up to 114 µM), inactives show top-dose activity change, negative = inhibition, actives largely listed as inhibitors; AID 485364; 3% of 360,000 active; purified TGR, DTNB reduction, TNB absorbance 405 nm; Q962Y6; note: potency is the fitted concentration of half-maximal effect; % is set by controls: 0 for no effect and ±100 for the full control effect; nearly all actives have a fitted effect of over 60% in size
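Kinetic colorimetric format: TGR-catalysed, NADPH-driven DTNB reduction monitored via TNB absorbance. Enzyme dispensed at 20 nM; compound exposure 15 min at room temperature before reaction start.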
Shiga inhibitor – blocks Shiga toxin action in Vero cells | 9.2% of 290,000 active | inhibition, % at 38.7 µM | Vero cells, Shiga toxin protein synthesis inhibition reporter; in the data active = inhibition mostly above about 28%, no sharp cut-off; inactive = mostly below about 43%; note: 0% is about no effect
CHX counter – affects cycloheximide protein synthesis inhibition readout, counter-screen. cell reporter, cycloheximide protein synthesis inhibition counterscreen. max response, %. 12% of 300,000 active. AID 2314; in the data active = max response mostly above about 13%, no sharp cut-off; inactive = mostly below about 14%; note: read at 38.3 µM for the half of the compounds with a filed dose; 0% is about no effect
Giardia FBPA inh – blocks Giardia fructose-bisphosphate aldolase activity. A8B2U2. purified Giardia FBPA. Potency, µM (top dose mostly 59.6 µM), without a hit: at the top dose activity, negative = inhibition, most hits filed as inhibitors. 0.71% of 290,000 active; note: potency is the fitted concentration of half-maximal effect; % is set by controls: 0 for no effect and ±100 for the full control effect; nearly all actives have a fitted effect of over 55% in size
Target sequence (A8B2U2 whole entry, looked up): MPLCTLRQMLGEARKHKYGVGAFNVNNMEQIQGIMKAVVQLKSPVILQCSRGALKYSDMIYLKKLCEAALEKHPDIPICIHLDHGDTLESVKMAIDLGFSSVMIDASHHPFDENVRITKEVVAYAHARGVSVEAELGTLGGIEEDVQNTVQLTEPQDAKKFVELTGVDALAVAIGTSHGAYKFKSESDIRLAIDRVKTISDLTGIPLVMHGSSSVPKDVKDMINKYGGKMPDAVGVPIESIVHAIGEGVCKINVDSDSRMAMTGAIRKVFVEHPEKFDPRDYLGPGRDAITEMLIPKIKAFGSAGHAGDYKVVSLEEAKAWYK
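Giardia FBPA (40 nM reagent) was preincubated 10 min at RT with compound (up to 57.5 uM final), then substrate plus GAPDH/TPI/NAD/arsenate coupling system with diaphorase/resazurin was added; resorufin fluorescence (525/598 nm) was read after 20 min.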
LmPK inhibitor – blocks Leishmania mexicana pyruvate kinase activity; 0.37% of 290,000 active; purified LmPK, Kinase-Glo ATP luminescence, 1 h; Potency, µM (doses to about 57.5 µM), inactives show top-dose activity change, negative = inhibition, hits mostly inhibitors; Q27686; note: potency is the fitted concentration of half-maximal effect; % is set by controls: 0 for no effect and ±100 for the full control effect
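Pyruvate kinase activity monitored as ATP production (luciferase luminescence). Conditions: 0.1 nM enzyme, 0.5 mM PEP, 0.1 mM ADP, 1 h, RT; normalized against uninhibited and no-enzyme wells.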
Starred values were filed as active, the others as inactive. Unless noted, calls come from the whole dose curve; as a rule, active = well fitted curve in the direction sought with a large enough effect; inconclusive = small, poorly fitted or top-dose-only effect, or another doubt; inactive = no such curve, though single readings can be large; an effect the other way counts as inactive or inconclusive.

C=C(C)C1CC=C(C)/C(=N\NC(=S)Nc2ccc(C)cc2)C1 (stereo not drawn) was read as Tb PYK inh 2%, Sm TGR inh 1%, Shiga inhibitor 54*, CHX counter 23*, Giardia FBPA inh 10% and LmPK inhibitor 4%.
For COc1ccc(NC(=O)/C(C#N)=C/c2ccc(-c3ccccc3C(=O)O)o2)cc1 the results were Tb PYK inh -6%, Sm TGR inh -21%, Shiga inhibitor -9, CHX counter 2, Giardia FBPA inh 6% and LmPK inhibitor 0%.
Screening C=CCN(CC=C)C(=O)c1ccc(OC2CCN(S(=O)(=O)N(C)C)CC2)cc1 returned Tb PYK inh 1%, Sm TGR inh 8%, Shiga inhibitor 87*, CHX counter 53*, Giardia FBPA inh -2% and LmPK inhibitor 5%.
`C/C(=N\NC(=O)c1ccncc1)c1cccnc1` gave Tb PYK inh -2%, Sm TGR inh 1%, Shiga inhibitor 39, CHX counter 11, Giardia FBPA inh -5% and LmPK inhibitor 6%.
Screening Cc1ccc([N+](=O)[O-])cc1NC(=O)c1cccs1 returned Tb PYK inh 2%, Sm TGR inh -3%, Shiga inhibitor -11, CHX counter 1, Giardia FBPA inh 1% and LmPK inhibitor 1%.
For CCOc1ccc(NC(=O)CCc2nc3cccnc3n2-c2ccccc2)cc1 the results were Tb PYK inh 4% and Sm TGR inh 5%.
`CCCNc1ccc(C(=O)OCC)cc1[N+](=O)[O-]` gave Tb PYK inh 3%, Sm TGR inh 21%, Shiga inhibitor 83*, CHX counter 52*, Giardia FBPA inh 4% and LmPK inhibitor 5%.
Screening CCc1ccc(C(=O)Nc2nnn(CC)n2)cc1 returned Tb PYK inh 0%, Sm TGR inh 5%, Shiga inhibitor 13, CHX counter 11*, Giardia FBPA inh -6% and LmPK inhibitor -26%.
`Cn1cccc1C(=O)Nc1nc(-c2ccccn2)cs1` gave Tb PYK inh inconclusive, Sm TGR inh 0%, Shiga inhibitor 83*, CHX counter 51*, Giardia FBPA inh inconclusive and LmPK inhibitor inconclusive.
For Cc1ccc(NC(=S)Nc2cc(-c3ccccc3)[nH]n2)cc1Cl the results were Tb PYK inh 1%, Sm TGR inh 0%, Shiga inhibitor 48*, CHX counter 13*, Giardia FBPA inh -1% and LmPK inhibitor -2%.
Clc1ccc(OCc2nc(-c3ccccn3)no2)c(Br)c1 was read as Tb PYK inh -3%, Sm TGR inh -15%, Shiga inhibitor 66*, CHX counter 42*, Giardia FBPA inh -2% and LmPK inhibitor -15%.
`Cc1ccc(C(=O)N/N=C\C=C\c2ccccc2[N+](=O)[O-])cn1` gave Tb PYK inh 7%, Sm TGR inh 4%, Shiga inhibitor 3, CHX counter 6, Giardia FBPA inh -25% and LmPK inhibitor 5%.
Screening CCC(=O)NC(=S)Nc1ccc(-c2nc3ccc(C)cc3s2)cc1 returned Tb PYK inh -7%, Sm TGR inh 1%, Shiga inhibitor 91*, CHX counter 40*, Giardia FBPA inh 3% and LmPK inhibitor -3%.
CSCCC(c1nnnn1C1CCCC1)N1CCN(C/C=C/c2ccccc2)CC1 (stereo not drawn) was read as Tb PYK inh -1%.
O=C(CSc1nnc(-c2cccnc2)n1Cc1ccco1)NCc1ccc2c(c1)OCO2 was read as Tb PYK inh 7%, Sm TGR inh 45µM*, Shiga inhibitor -1, CHX counter -4, Giardia FBPA inh -2% and LmPK inhibitor 0%.
For NC(CO)c1csc(NC(=O)Nc2cccc(Cl)c2)n1 (stereo not drawn) the results were Tb PYK inh -8%.
`COc1cc(C(=O)NCCc2sc(-c3cccc(F)c3)nc2C)cc(OC)c1OC` gave Tb PYK inh 13% and Sm TGR inh 1%.
Cc1cc(C(=O)N/N=C/c2ccc3c(c2)OCO3)c2ccccc2n1 was read as Tb PYK inh -5%, Sm TGR inh 4%, Shiga inhibitor -6, CHX counter -2, Giardia FBPA inh -1% and LmPK inhibitor -1%.
`Cc1ccc(OC(F)F)c(NC(=O)Nc2ccc3c(c2)OCO3)c1` gave Tb PYK inh -5%, Sm TGR inh -2%, Shiga inhibitor -10, CHX counter -4, Giardia FBPA inh 3% and LmPK inhibitor 5%.
Screening O=C(Nc1cccc(Cl)c1)c1cc2c(=O)[nH]c3ccccc3c2s1 returned Tb PYK inh -4% and Sm TGR inh -1%.
For CN(C)C(=O)CNc1ccn2nc(-c3cccc(Cl)c3)cc2n1 the results were Tb PYK inh -12%.
For O=C(COc1ccccc1[N+](=O)[O-])N/N=C/c1cccs1 the results were Tb PYK inh -12%, Sm TGR inh -1%, Shiga inhibitor 12, CHX counter 10, Giardia FBPA inh 2% and LmPK inhibitor -2%.
Screening CCC(=O)NC(c1cccs1)c1cc([N+](=O)[O-])c2cccnc2c1OC (stereo not drawn) returned Tb PYK inh 5% and Sm TGR inh 40µM*.
Screening Nc1ccccc1Sc1nc2ccccc2[nH]1 returned Tb PYK inh inconclusive, Sm TGR inh 7%, Shiga inhibitor 59*, CHX counter 23*, Giardia FBPA inh -22% and LmPK inhibitor -2%.
Cc1nc(C#N)c(N/N=C/c2c(F)cccc2Cl)o1 was read as Tb PYK inh -5%, Sm TGR inh -4%, Shiga inhibitor 35, CHX counter 28*, Giardia FBPA inh -8% and LmPK inhibitor -10%.
`CCOc1ccc(-c2nc(CCl)cs2)cc1OC` gave Tb PYK inh -4%, Sm TGR inh -21%, Shiga inhibitor 41, CHX counter 17*, Giardia FBPA inh -10% and LmPK inhibitor -7%.
O=[N+]([O-])c1cc(O)c2ncccc2c1 was read as Tb PYK inh 0%, Sm TGR inh -5%, Shiga inhibitor 30, CHX counter 22*, Giardia FBPA inh inconclusive and LmPK inhibitor 13%.
`O=C(NCc1ccco1)C(c1ccco1)N(Cc1cccs1)C(=O)Cn1nnc2ccccc21` (stereo not drawn) gave Tb PYK inh -12%, Sm TGR inh inconclusive, Shiga inhibitor 52*, CHX counter 19*, Giardia FBPA inh -5% and LmPK inhibitor 6%.
For CCCNC(=O)C(=O)N/N=C/c1ccc(OCc2ccccc2)cc1 the results were Tb PYK inh 4%, Sm TGR inh 9%, Shiga inhibitor -14, CHX counter -1, Giardia FBPA inh 5% and LmPK inhibitor 0%.
